In publication PMC5540273 (PLoS ONE, 2017):

System: T1, MINK
T1 construct: gene MINK1
Conditions: concentration: 1 μM, replicates: in singlicate; n = 1
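Note: KINOMEscan kinase panel screen.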

`COc1ccc(Nc2nccc(N3CCC(NC(=O)Nc4cccc(C(C)=O)c4)C3)n2)cc1` (centres unmarked) [GSK1379731] and `COc1ccc(Nc2nccc(N3CCC(NC(=O)Nc4cc(C)ccc4C)C3)n2)cc1` (centres unmarked) [GSK1379741] are the same in “%Inh” value: 0% for the first, 0% for the second.

Going from `Fc1ccc(-c2nn3c(OCC(F)(F)F)cccc3c2-c2ccncc2)cc1` [GW514784] to `Cl.Oc1cccc(Nc2ccnc3cc(-c4ccncc4)ccc23)c1` [GW494601], the “%Inh” value rises from 35% to 79%.

`Cc1cn2c(=O)cc(N3CCOCC3)nc2n1Cc1cccc(Cl)c1Cl` [GSK2334006] and `O=c1cc(N2CCOCC2)nc2n(Cc3cccc(Cl)c3Cl)c(C3CC3)nn12` [GSK2358994] are the same in “%Inh” value: 0% for the first, 0% for the second.

Going from `Fc1ccc(-c2ncn(CCCN3CCOCC3)c2-c2cccnc2)cc1` [SB-211743] to `O=C(c1ccc(-c2cc(-c3c[nH]nc3-c3ccccn3)ccn2)cc1)N1CCOCC1` [GW812171], the “%Inh” value rises from 16% to 40%.

First: C[C@@H](Oc1cc(-n2cnc3ccc(NC(=O)NC(C)(C)C)cc32)sc1C(N)=O)c1ccccc1Cl [GSK346294]
Second: Cc1ccc(C(=O)NCC(N)=O)cc1-n1c(C)cc(OCc2ccc(F)cc2F)c(Br)c1=O
The “%Inh” value of the first is higher: 4% for the first, 0% for the second.

First: c1ccc(-c2n[nH]cc2-c2ccnc3ccccc23)nc1 [GW271431]
Second: N#Cc1ccc(-c2cc(-c3c[nH]nc3-c3ccccn3)ccn2)cc1 [GW693028]
The “%Inh” value of the first is lower: 54% for the first, 76% for the second.

First: O=C1Cc2cc(Nc3nc(NCc4cccc(S(=O)(=O)C(F)(F)F)c4)ncc3C(F)(F)F)ccc2N1
Second: NCC(NC(=O)c1cc(-c2cn[nH]c2)c(-c2ccnc3[nH]ccc23)s1)c1ccccc1.O=C(O)C(F)(F)F.O=C(O)C(F)(F)F (centres unmarked) [GSK1325775]
The “%Inh” value of the first is lower: 0% for the first, 59% for the second.

Compared with `CC(C)Oc1ccc2c(-c3ccnc(Nc4ccc(N5CCN(C)CC5)cc4)n3)cnn2n1` [GW696155], `COc1ccc(CNC(=O)NC2CCN(c3ccnc(Nc4ccc(OC)cc4)n3)C2)cc1` (centres unmarked) [GSK1379727] is lower in “%Inh” value: 65% for the first, 4% for the second.

Compared with `CN(C(=O)c1ccc(-c2cc(-c3c[nH]nc3-c3ccccn3)ccn2)cc1)C1CCOCC1` [GW810083], `CC(=O)Nc1ccc(COc2ccc(Nc3ccnc4cc(-c5ccccn5)ccc34)cc2)cc1.Cl` [GW440148] is higher in “%Inh” value: 8% for the first, 11% for the second.

First: O=C(Nc1cccc(-c2nn3ncccc3c2-c2ccnc(Nc3cccc(C(F)(F)F)c3)n2)c1)c1c(F)cccc1F [GSK299495]
Second: NS(=O)(=O)CCc1cccc(Nc2nccc(-c3c(-c4cccc(NC(=O)c5c(F)cccc5F)c4)nn4ccccc34)n2)c1 [GSK336735]
The “%Inh” value of the first is lower: 0% for the first, 62% for the second.

`O=c1cc(N2CCOCC2)nc2n(Cc3cccc(F)c3)ccn12` [GSK2297430] and `[2H]C([2H])(c1cccc(C(F)(F)F)c1C)n1ccn2c(=O)nc(N3CCOCC3)cc12` [GSK2336394] are the same in “%Inh” value: 0% for the first, 0% for the second.

Going from `CCc1nc(-c2cccc(C)c2)c(-c2ccnc(NCc3ccccc3)c2)s1` to `CCc1ccnc(/C=C/c2n[nH]c3cc(Sc4ccccc4C(=O)NC)ccc23)c1`, the “%Inh” value rises from 2% to 34%.

Compared with `Cc1nnc(-c2ccc(C)c(-c3ccc(C(=O)Nc4ccc(NS(C)(=O)=O)cc4)cc3)c2)o1` [GW702865], `Cc1nnc(-c2ccc3occ(-c4ccc(C(C)O)cc4)c3c2)o1` (centres unmarked) is lower in “%Inh” value: 19% for the first, 0% for the second.

Compared with `Cc1nnc(-c2ccc3ncc(-c4ccc(S(C)=O)cc4)n3c2)o1` (centres unmarked), `CN1c2ccc(NCc3ccc(F)cc3)cc2-c2c(cnn2C)S1(=O)=O` is higher in “%Inh” value: 0% for the first, 26% for the second.

First: CCn1cnc2c(N)ncnc21 [GW345098]
Second: COCCNC(=O)c1ccc(-c2cc(C(=O)NC3CC3)cc(F)c2C)cc1 [GW868318]
The “%Inh” value of the first is lower: 5% for the first, 23% for the second.

First: O=C(NCCCN1CCOCC1)c1cccc(Nc2nccc(Nc3ccc(Oc4ccccc4)cc3)n2)c1 [GW663929]
Second: O=C(NOCC1CC1)c1ccc(F)c(F)c1Nc1ccc(I)cc1Cl
The “%Inh” value of the first is higher: 18% for the first, 0% for the second.

System: MKK7
Conditions: concentration: 1 μM, replicates: in singlicate; n = 1

Going from `COc1ccc(Nc2nccc(N3CCC(NC(=O)Nc4cccc(C(C)=O)c4)C3)n2)cc1` (centres unmarked) [GSK1379731] to `COc1ccc(Nc2nccc(N3CCC(NC(=O)Nc4cc(C)ccc4C)C3)n2)cc1` (centres unmarked) [GSK1379741], the “%Inh” value rises from 0% to 28%.

`Fc1ccc(-c2nn3c(OCC(F)(F)F)cccc3c2-c2ccncc2)cc1` [GW514784] and `Cl.Oc1cccc(Nc2ccnc3cc(-c4ccncc4)ccc23)c1` [GW494601] are the same in “%Inh” value: 0% for the first, 0% for the second.

Going from `Cc1cn2c(=O)cc(N3CCOCC3)nc2n1Cc1cccc(Cl)c1Cl` [GSK2334006] to `O=c1cc(N2CCOCC2)nc2n(Cc3cccc(Cl)c3Cl)c(C3CC3)nn12` [GSK2358994], the “%Inh” value falls from 29% to 0%.

Compared with `Fc1ccc(-c2ncn(CCCN3CCOCC3)c2-c2cccnc2)cc1` [SB-211743], `O=C(c1ccc(-c2cc(-c3c[nH]nc3-c3ccccn3)ccn2)cc1)N1CCOCC1` [GW812171] is higher in “%Inh” value: 8% for the first, 24% for the second.

`C[C@@H](Oc1cc(-n2cnc3ccc(NC(=O)NC(C)(C)C)cc32)sc1C(N)=O)c1ccccc1Cl` [GSK346294] and `Cc1ccc(C(=O)NCC(N)=O)cc1-n1c(C)cc(OCc2ccc(F)cc2F)c(Br)c1=O` are the same in “%Inh” value: 0% for the first, 0% for the second.

`c1ccc(-c2n[nH]cc2-c2ccnc3ccccc23)nc1` [GW271431] and `N#Cc1ccc(-c2cc(-c3c[nH]nc3-c3ccccn3)ccn2)cc1` [GW693028] are the same in “%Inh” value: 0% for the first, 0% for the second.

`O=C1Cc2cc(Nc3nc(NCc4cccc(S(=O)(=O)C(F)(F)F)c4)ncc3C(F)(F)F)ccc2N1` and `NCC(NC(=O)c1cc(-c2cn[nH]c2)c(-c2ccnc3[nH]ccc23)s1)c1ccccc1.O=C(O)C(F)(F)F.O=C(O)C(F)(F)F` (centres unmarked) [GSK1325775] are the same in “%Inh” value: 0% for the first, 0% for the second.

First: CC(C)Oc1ccc2c(-c3ccnc(Nc4ccc(N5CCN(C)CC5)cc4)n3)cnn2n1 [GW696155]
Second: COc1ccc(CNC(=O)NC2CCN(c3ccnc(Nc4ccc(OC)cc4)n3)C2)cc1 (centres unmarked) [GSK1379727]
The “%Inh” value of the first is lower: 0% for the first, 14% for the second.

`CN(C(=O)c1ccc(-c2cc(-c3c[nH]nc3-c3ccccn3)ccn2)cc1)C1CCOCC1` [GW810083] and `CC(=O)Nc1ccc(COc2ccc(Nc3ccnc4cc(-c5ccccn5)ccc34)cc2)cc1.Cl` [GW440148] are the same in “%Inh” value: 0% for the first, 0% for the second.

First: O=C(Nc1cccc(-c2nn3ncccc3c2-c2ccnc(Nc3cccc(C(F)(F)F)c3)n2)c1)c1c(F)cccc1F [GSK299495]
Second: NS(=O)(=O)CCc1cccc(Nc2nccc(-c3c(-c4cccc(NC(=O)c5c(F)cccc5F)c4)nn4ccccc34)n2)c1 [GSK336735]
The “%Inh” value of the first is lower: 0% for the first, 100% for the second.

Compared with `O=c1cc(N2CCOCC2)nc2n(Cc3cccc(F)c3)ccn12` [GSK2297430], `[2H]C([2H])(c1cccc(C(F)(F)F)c1C)n1ccn2c(=O)nc(N3CCOCC3)cc12` [GSK2336394] is higher in “%Inh” value: 0% for the first, 14% for the second.

`CCc1nc(-c2cccc(C)c2)c(-c2ccnc(NCc3ccccc3)c2)s1` and `CCc1ccnc(/C=C/c2n[nH]c3cc(Sc4ccccc4C(=O)NC)ccc23)c1` are the same in “%Inh” value: 0% for the first, 0% for the second.

`Cc1nnc(-c2ccc(C)c(-c3ccc(C(=O)Nc4ccc(NS(C)(=O)=O)cc4)cc3)c2)o1` [GW702865] and `Cc1nnc(-c2ccc3occ(-c4ccc(C(C)O)cc4)c3c2)o1` (centres unmarked) are the same in “%Inh” value: 0% for the first, 0% for the second.

Compared with `NCCNS(=O)(=O)c1ccc(-c2ccnc3[nH]ccc23)cc1` [GSK977617], `COCCNC(=O)c1ccc(-c2cc(C(=O)NC3CC3)cc(F)c2C)cc1` [GW868318] is higher in “%Inh” value: 0% for the first, 37% for the second.

Compared with `Cc1nnc(-c2ccc3ncc(-c4ccc(S(C)=O)cc4)n3c2)o1` (centres unmarked), `CN1c2ccc(NCc3ccc(F)cc3)cc2-c2c(cnn2C)S1(=O)=O` is lower in “%Inh” value: 18% for the first, 0% for the second.

`CCn1cnc2c(N)ncnc21` [GW345098] and `O=C(NOCC1CC1)c1ccc(F)c(F)c1Nc1ccc(I)cc1Cl` are the same in “%Inh” value: 0% for the first, 0% for the second.

In the case of `O=C(NCCCN1CCOCC1)c1cccc(Nc2nccc(Nc3ccc(Oc4ccccc4)cc3)n2)c1` [GW663929], the “%Inh” value is reported as 0%.
